According to PubChem BioAssay (Tox21):
Several values for one entry are separate records, joined by “and”; a condition that tells them apart may be missing. Identical values can stand only once. Results filed as inconclusive are left out. Entries that show only a call come without a potency. Activity calls are given as the source filed them. Unless noted, calls follow the shape of the dose curve; as a rule, active = well fitted curve in the direction sought with a large enough effect in the repeat runs; inconclusive = weak or mixed curves; inactive = no such curve, though single readings can be large; an effect the other way counts as inactive or inconclusive.

Tests used:
[1] = biological target: Peroxisome proliferator-activated receptor delta (Homo sapiens) (UniProt Q03181); experiment: qHTS assay to identify small molecule agonists of the peroxisome proliferator-activated receptor delta (PPARd) signaling pathway (AID 743212; calls by dose curve)
Peroxisome proliferator-activated receptor delta (Homo sapiens), sequence (Q03181 whole entry, looked up): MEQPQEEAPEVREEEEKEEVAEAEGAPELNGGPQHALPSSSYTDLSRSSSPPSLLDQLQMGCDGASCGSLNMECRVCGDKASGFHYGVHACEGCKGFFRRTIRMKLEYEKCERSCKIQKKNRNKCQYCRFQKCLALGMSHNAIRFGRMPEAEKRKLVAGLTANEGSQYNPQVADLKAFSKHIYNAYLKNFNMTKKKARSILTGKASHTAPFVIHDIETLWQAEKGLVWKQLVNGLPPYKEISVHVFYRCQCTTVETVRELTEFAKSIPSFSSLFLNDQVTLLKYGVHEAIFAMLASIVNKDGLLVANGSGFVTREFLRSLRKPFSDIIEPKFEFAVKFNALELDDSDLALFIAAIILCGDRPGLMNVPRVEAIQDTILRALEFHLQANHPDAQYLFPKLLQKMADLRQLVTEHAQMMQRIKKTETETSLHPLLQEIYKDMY
In short: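 Quantitative high-throughput agonist screen in a HEK293H beta-lactamase reporter line under UAS control. Compounds in DMSO, at 37 C. Fluorescence read after 2 h with FRET substrate at room temperature.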

[2] = qHTS assay to identify small molecule antagonists of the peroxisome proliferator-activated receptor delta (PPARd) signaling pathway - cell viability counter screen (AID 743213); also: nearly all actives have a fitted effect of over 50% in size; also: potency is read from the fitted curve at half-maximal effect
In short: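 Cytotoxicity counter screen: CellTiter-Glo luminescence read 30 min after addition, in the same wells as the reporter assay. There, PPARd UAS-bla HEK293H cells (3000/well) were treated 17 h at 37 C with compound and 300 nM L165041.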

[3] = biological target: Peroxisome proliferator-activated receptor delta (Homo sapiens) (UniProt Q03181); experiment: qHTS assay to identify small molecule antagonists of the peroxisome proliferator-activated receptor delta (PPARd) signaling pathway (AID 743215; active = well fitted inhibition curve with a large enough effect in the signal ratio in the repeat runs, not every such curve was filed as active; the % refers to the signal ratio;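 also: cells stimulated with agonist L165041 at 300 nM final during compound exposure; series mostly up to about 62 µM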)
In short: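 Antagonist-mode beta-lactamase reporter screen: HEK293H cells with UAS-bla under PPARd control, stimulated by 300 nM L165041 (final) alongside test compound for 17 h at 37 C, then FRET fluorescence after 2 h substrate incubation.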

[4] = qHTS assay to identify small molecule agonists of the farnesoid-X-receptor (FXR) signaling pathway - cell viability counter screen (AID 743218); also: nearly all actives have a fitted effect of over 45% in size; also: potency is read from the fitted curve at half-maximal effect
In short: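 In GeneBLAzer FXR-UAS-bla HEK 293T cells, compounds act for 16 h at 37 C. Cell viability is then scored in the reporter wells by CellTiter-Glo, 30 min at RT, luminescence.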

[5] = qHTS assay to identify small molecule antagonists of the farnesoid-X-receptor (FXR) signaling pathway - cell viability counter screen (AID 743221; active = well fitted cell-killing curve with a large enough effect in the repeat runs, not every such curve was filed as active; also: nearly all actives have a fitted effect of over 50% in size)
In short: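 HEK 293T FXR-bla cells, 5 h pre-incubation; compound + CDCA 50 uM final, 16 h, 37 C; beta-lactamase FRET read first, then CellTiter-Glo luminescence, 30 min RT.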

[6] = biological target: Vitamin D3 receptor (Homo sapiens) (UniProt P11473); experiment: qHTS assay to identify small molecule agonists of the vitamin D receptor (VDR) signaling pathway (AID 743222; calls by dose curve)
Vitamin D3 receptor (Homo sapiens), sequence (P11473 whole entry, looked up): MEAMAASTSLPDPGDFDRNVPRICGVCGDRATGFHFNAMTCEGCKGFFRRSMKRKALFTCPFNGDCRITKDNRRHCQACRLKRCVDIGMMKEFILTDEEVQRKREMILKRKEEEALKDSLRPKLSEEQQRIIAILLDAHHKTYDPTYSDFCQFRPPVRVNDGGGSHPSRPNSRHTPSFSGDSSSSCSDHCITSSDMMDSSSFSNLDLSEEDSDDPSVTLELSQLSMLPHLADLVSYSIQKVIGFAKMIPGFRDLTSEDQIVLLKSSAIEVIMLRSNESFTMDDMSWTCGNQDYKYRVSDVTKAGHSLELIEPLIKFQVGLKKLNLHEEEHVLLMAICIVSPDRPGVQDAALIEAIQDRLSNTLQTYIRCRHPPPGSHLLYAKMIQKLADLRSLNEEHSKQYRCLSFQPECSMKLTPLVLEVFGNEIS
In short: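 Agonist activity measured in VDR-bla reporter cells. Exposure 16 h, 37C, 5% CO2; detection by B/G FRET substrate, 2 h RT.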

[7] = biological target: Vitamin D3 receptor (Homo sapiens) (UniProt P11473); experiment: qHTS assay to identify small molecule antagonists of the vitamin D receptor (VDR) signaling pathway (AID 743223; active = well fitted inhibition curve with a large enough effect in the signal ratio in the repeat runs, not every such curve was filed as active; the % refers to the signal ratio)
In short: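 Beta-lactamase reporter read-out: FRET substrate fluorescence after 2 h at room temperature, following 16 h exposure of VDR-bla cells to test compound plus 3 nM (final) 1alpha,25-dihydroxyvitamin D3 agonist at 37C.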

[8] = qHTS assay to identify small molecule agonists of the vitamin D receptor (VDR) signaling pathway - cell viability counter screen (AID 743224); also: nearly all actives have a fitted effect of over 50% in size; also: potency is read from the fitted curve at half-maximal effect
In short: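 VDR-bla cell line, quantitative HTS format; 16 h compound incubation (37C, 5% CO2); ATP-based CellTiter-Glo luminescence measured in the reporter assay wells.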

[9] = qHTS assay to identify small molecule antagonists of the vitamin D receptor (VDR) signaling pathway - cell viability counter screen (AID 743225); also: nearly all actives have a fitted effect of over 50% in size
In short: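 Viability counter screen run in the same wells as the beta-lactamase reporter assay: HEK 293T VDR-UAS-bla cells, 16 h compound exposure at 37C with 3 nM (final) 1-alpha,25-dihydroxyvitamin D3. CellTiter-Glo luminescence, 30 min, room temperature.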

[10] = qHTS assay to identify small molecule agonists of the endoplasmic reticulum stress response signaling pathway (AID 1159516; active = well fitted activation curve with a large enough effect in the signal ratio in the repeat runs, not every such curve was filed as active; the % refers to the signal ratio)
In short: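 ER stress element reporter (bla) in HeLa. 1,500 cells/well, overnight attachment; 5 hr compound; 2 hr RT substrate; dual-emission fluorescence.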

[11] = qHTS assay to identify small molecule agonists of the endoplasmic reticulum stress response signaling pathway - cell viability counter screen (AID 1159517; calls by dose curve; also: nearly all actives have a fitted effect of over 50% in size; also: potency is read from the fitted curve at half-maximal effect)
In short: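 Counter-screen wells were identical to the reporter wells. Cells were plated at 1,500 per well and dosed for 5 hr, then read for luminescence 30 min after CellTiter-Glo addition.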

[12] = qHTS assay to identify small molecule antagonists of the retinoid-related orphan receptor gamma (ROR-gamma) signaling pathway - cell viability counter screen (AID 1159520); also: nearly all actives have a fitted effect of over 50% in size
In short: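 Tet-on ROR gamma CHO cells were given compounds for 2 hr, then doxycycline hyclate at 1 uM final, and incubated 16 hr at 37 C. Viability was measured as ATP content by CellTiter-Glo luminescence.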

[13] = biological target: Nuclear receptor ROR-gamma (Homo sapiens) (UniProt P51449); experiment: qHTS assay to identify small molecule antagonists of the retinoid-related orphan receptor gamma (ROR-gamma) signaling pathway (AID 1159521; also: nearly all actives have a fitted effect of over 50% in size; also: potency is read from the fitted curve at half-maximal effect)
In short: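 Luminescence readout (ONE-Glo, 30 min RT) after 16 h doxycycline induction; loss of signal scored as antagonism. CHO cells with TET-inducible RORγ and RORE-LUC reporter; compounds added 2 h before 1 uM final doxycycline.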

[14] = qHTS assay to identify small molecule agonists of the AP-1 signaling pathway - cell viability counter screen (AID 1159525; calls by dose curve; also: nearly all actives have a fitted effect of over 55% in size)
In short: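 AP-1-bla ME-180 cells in Opti-MEM with 0.5% dialyzed FBS, compound exposure 5 h at 37 C in 15-point titration. Viability read in the same wells as ATP content by CellTiter-Glo luminescence, normalised to tetra-n-octylammonium bromide and DMSO controls.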

[15] = qHTS assay to identify small molecule agonists of the AP-1 signaling pathway (AID 1159526; calls by dose curve)
[16] = biological target: Retinoic acid receptor RXR-alpha (Homo sapiens) (UniProt P19793); experiment: qHTS assay to identify small molecule agonists of the RXR signaling pathway (AID 1159527; calls by dose curve; also: nearly all actives have a fitted effect of over 35% in size; also: potency is read from the fitted curve at half-maximal effect)
Retinoic acid receptor RXR-alpha (Homo sapiens), sequence (P19793 whole entry, looked up): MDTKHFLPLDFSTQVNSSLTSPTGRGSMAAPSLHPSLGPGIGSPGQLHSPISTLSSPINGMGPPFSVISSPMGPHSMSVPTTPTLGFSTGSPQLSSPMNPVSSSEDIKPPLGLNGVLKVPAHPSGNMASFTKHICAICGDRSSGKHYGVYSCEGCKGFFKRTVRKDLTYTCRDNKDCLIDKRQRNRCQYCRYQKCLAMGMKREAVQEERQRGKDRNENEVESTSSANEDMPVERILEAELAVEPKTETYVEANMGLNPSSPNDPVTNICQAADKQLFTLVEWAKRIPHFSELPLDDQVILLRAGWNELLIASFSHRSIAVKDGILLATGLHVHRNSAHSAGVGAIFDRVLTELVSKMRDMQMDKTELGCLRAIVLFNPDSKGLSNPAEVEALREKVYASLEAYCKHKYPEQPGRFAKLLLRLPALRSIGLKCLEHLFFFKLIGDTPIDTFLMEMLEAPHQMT
In short: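 Agonist mode; 9-cis retinoic acid positive control. HEK 293T UAS-bla reporter cells, 2% charcoal-stripped FBS, 16 hr compound exposure at 37 C/5% CO2. LiveBLAzer B/G FRET substrate 2 hr RT; ex 405, em 460/530 nm.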

[17] = qHTS assay to identify small molecule agonists of the peroxisome proliferator-activated receptor delta (PPARd) signaling pathway - cell viability counter screen (AID 743211); also: nearly all actives have a fitted effect of over 55% in size; also: potency is read from the fitted curve at half-maximal effect
In short: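 Read-out: CellTiter-Glo luminescence, 30 min RT, measured in the same wells as the beta-lactamase reporter. Cells: GeneBLAzer PPAR delta UAS-bla HEK293H, 3000 cells/well, compound exposure 17 h at 37C.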

[18] = biological target: Bile acid receptor (Homo sapiens) (UniProt Q96RI1); experiment: qHTS assay to identify small molecule antagonists of the farnesoid-X-receptor (FXR) signaling pathway (AID 743217; active = well fitted inhibition curve with a large enough effect in the signal ratio in the repeat runs, not every such curve was filed as active; the % refers to the signal ratio)
Bile acid receptor (Homo sapiens), sequence (Q96RI1 whole entry, looked up): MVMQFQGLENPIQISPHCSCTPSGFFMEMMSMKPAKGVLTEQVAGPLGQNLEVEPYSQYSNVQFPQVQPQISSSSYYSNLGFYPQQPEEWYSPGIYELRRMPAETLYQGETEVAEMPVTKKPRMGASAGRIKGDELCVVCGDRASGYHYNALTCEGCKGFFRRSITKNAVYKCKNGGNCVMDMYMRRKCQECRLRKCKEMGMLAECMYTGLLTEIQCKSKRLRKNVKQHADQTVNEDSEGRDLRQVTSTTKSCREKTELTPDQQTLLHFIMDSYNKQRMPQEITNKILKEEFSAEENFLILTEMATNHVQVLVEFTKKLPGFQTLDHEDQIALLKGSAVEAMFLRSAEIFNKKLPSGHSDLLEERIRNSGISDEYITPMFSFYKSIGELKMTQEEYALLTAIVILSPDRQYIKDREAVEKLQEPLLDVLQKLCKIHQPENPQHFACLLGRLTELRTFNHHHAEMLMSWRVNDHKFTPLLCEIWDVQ
In short: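 Beta-lactamase reporter under UAS control in HEK 293T cells; compound exposure 16 h at 37 °C in the presence of chenodeoxycholic acid (50 uM final); signal from B/G FRET substrate after 2 h at room temperature.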

[19] = biological target: Bile acid receptor (Homo sapiens) (UniProt Q96RI1); experiment: qHTS assay to identify small molecule agonists of the farnesoid-X-receptor (FXR) signaling pathway (AID 743220; active = well fitted activation curve with a large enough effect in the signal ratio in the repeat runs, not every such curve was filed as active; the % refers to the signal ratio; also: potency is read from the fitted curve at half-maximal effect)
In short: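 Beta-lactamase reporter under UAS control in GeneBLAzer FXR HEK 293T cells (5000/well) measured with LiveBLAzer FRET substrate after 2 h at room temperature. Compound exposure lasted 16 h at 37C.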

[20] = qHTS assay to identify small molecule agonists of the NFkB signaling pathway - cell viability counter screen (AID 1159515; calls by dose curve; also: series mostly up to about 61 µM; nearly all actives have a fitted effect of over 55% in size)
In short: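 Viability in NFkB-bla ME-180 cells was measured by CellTiter-Glo luminescence, 30 min room temperature, in wells already treated 5 hr with compounds and read for reporter FRET.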

| Structure (SMILES) | Potency [1] | Potency [2] | Potency [3] | Potency [4] | Potency [5] | Potency [6] | Potency [7] | Potency [8] | Potency [9] | outcome [10] | Potency [11] | Potency [12] | Potency [13] | Potency [14] | Potency [15] | Potency [16] | Potency [17] | Potency [18] | Potency [19] | Potency [20] |
| --- | --- | --- | --- | --- | --- | --- | --- | --- | --- | --- | --- | --- | --- | --- | --- | --- | --- | --- | --- | --- |
| CSc1ccc(C(=O)c2[nH]c(=O)[nH]c2C)cc1 | inactive | inactive | inactive | inactive | inactive | inactive | inactive | inactive | inactive | inactive | inactive | inactive | inactive | inactive | inactive | inactive |  |  |  |  |
| COc1cccc(N)c1 |  |  |  |  | inactive |  | inactive |  |  | inactive | inactive | inactive |  | inactive | inactive | inactive | inactive | inactive | inactive |  |
| CC1(C)CCC(C)(C)c2cc(C(=O)Nc3ccc(C(=O)O)cc3)ccc21 | inactive |  | inactive | inactive |  |  |  |  |  |  |  |  |  |  | inactive | 4.36 µM (active) | inactive | inactive | 43.6 µM (active) | inactive |
| CCC(C)(C)C1CCCCC1OC(C)=O (stereo not drawn) | inactive | 54.9 µM (active) |  | inactive | inactive |  |  | 38.9 µM (active) | inactive | inactive | inactive | inactive | inactive | inactive | inactive | inactive | inactive |  |  |  |
| CCCCC(CC)COP(=O)(O)OCC(CC)CCCC (stereo not drawn) |  | inactive |  | 55 µM (active) and 43.6 µM (active) | inactive |  | inactive | 55 µM (active) | inactive | inactive | 55 µM (active) and 49 µM (active) | inactive | 54.6 µM (active) and 48.6 µM (active) | inactive |  |  | 55 µM (active) |  | inactive |  |
| O=C(O)c1ccc(Cl)c(Cl)c1 | inactive | inactive | inactive | inactive | inactive | inactive | inactive |  | inactive | inactive | inactive | inactive |  | inactive | inactive | inactive | inactive |  | inactive |  |
| CNC(=O)c1ccccc1 | inactive | inactive | inactive | inactive | inactive | inactive | inactive | inactive | inactive | inactive | inactive | inactive | inactive | inactive | inactive | inactive | inactive | inactive | inactive |  |
